# Reference: PubChem BioAssay (Tox21)
# Inconclusive results are not listed. Calls of active or inactive are those of the source. Calls come from the whole dose curve; as a rule, active = well fitted cell-killing curve with a large enough effect in the repeat runs; inconclusive = weak or mixed curves, or effect the other way; inactive = flat fitted curve, though single readings scatter.
# Assay: qHTS assay to identify small molecule antagonists of the androgen receptor (AR) signaling pathway using the MDA cell line - cell viability counter screen (AID 743041; note: nearly all actives have a fitted effect of over 45% in size)
# Conditions: MDA-kb2 viability, CellTiter-Fluor, 16 h, cells co-treated with R1881 androgen agonist; series mostly up to 70.3 µM; viability change, negative = cytotoxic: at the top concentration
# Text: National Center for Advancing Translational Sciences [NCATS]
# NIH Chemical Genomics Center [NCGC]
# U.S. Environmental Protection Agency [EPA]
# National Institutes of Environmental Health Sciences [NIEHS]
# National Toxicology Program [NTP]
# U.S. Food and Drug Administration [FDA]
# Androgen receptor (AR), a nuclear hormone receptor, plays a critical role in AR-dependent prostate cancer and other androgen related diseases. Endocrine disrupting chemicals (EDCs) and their interactions with steroid hormone receptors like AR may cause disruption of normal endocrine function as well as interfere with metabolic homeostasis, reproduction, developmental and behavioral functions. To identify the compounds that inhibit AR signaling, MDA-kb2 AR-luc cell line (from ATCC, deposited by Wilson et al.) was used to screen the Tox21 10K compound library. MDA-kb2 AR-luc cell line is human breast carcinoma cell line that was stably transfected with a luciferase reporter gene under control of the MMTV promoter containing response elements for both androgen receptor (AR) and glucocorticoid receptor (GR). The cytotoxicity of the Tox21 compound library against the MDA-kb2 AR-luc cell line was tested in parallel by measuring the cell viability using CellTiter-Fluor assay (Promega, Madison, WI) in the same wells.
# Tox21 Assay Protocol Summary:
# MDA-kb2 AR-luc cells were dispensed at 3,000 cells/4 uL/well of culture medium into white wall/solid-bottom 1536-well plates using a Multidrop Combi (ThermoFisher Scientific, Waltham, MA) dispenser. After the assay plates were incubated at a 37C and 0% CO2 for 5 hr, 23 nL of compounds dissolved in DMSO, positive controls or DMSO only was transferred to the assay plate by a Pintool station (Kalypsys, San Diego, CA), followed by addition of 1 uL of agonist (R1881) in culture medium using a Bioraptr Flying Reagent Dispenser (FRD) workstation (Beckman Coulter, Indianapolis, IN, USA). The plates were incubated at a 37C and 0% CO2 for 16 h. After 15.5 h incubation, 1uL of CellTiter-Fluor reagent (Promega) was added using a Bioraptr FRD to each plate for measuring cytotoxicity. The fluorescence intensity was quantified on a ViewLux plate reader (PerkinElmer, Shelton, CT) following 30 min incubation at 37C and 0% CO2.
# % is set by controls: 0 for no effect and ±100 for the full control effect.
Structure (SMILES),"viability change, negative = cytotoxic",outcome
CC(C)(c1ccc(Oc2ccc3c(c2)C(=O)OC3=O)cc1)c1ccc(Oc2ccc3c(c2)C(=O)OC3=O)cc1,-1.58% (inactive),–
CO[Si](CCCS)(OC)OC,1.8% (inactive),–
NS(=O)(=O)c1cc2c(cc1Cl)NC(C(Cl)Cl)NS2(=O)=O (stereo not given),-2.24% [at 32.5 µM] (inactive),–
O=S(=O)(O)SSS(=O)(=O)O,8.22% (inactive),–
CC(=O)OC(C)c1ccccc1 (stereo not given),-4.9% (inactive),–
COc1ccc(NS(=O)(=O)c2ccc(N)cc2)nn1,-0.117% [at 32.5 µM] (inactive),–
C[C@@H]1C[C@H]2[C@@H]3C[C@H](F)C4=CC(=O)C=C[C@]4(C)[C@@]3(F)[C@@H](O)C[C@]2(C)[C@@]1(O)C(=O)CO,1.74% [at 32.5 µM] (inactive),–
CCC(C)(CCC(C)C)C(=O)[O-].CCC(C)(CCC(C)C)C(=O)[O-].[Zn+2] (stereo not given),4.04% (inactive),–
O=C(Oc1ccccc1C(=O)O)c1ccccc1O,-4.54% (inactive),–
CN[C@@H]1[C@H](O)[C@H](NC)[C@H]2O[C@@]3(O)C(=O)C[C@@H](C)O[C@H]3O[C@@H]2[C@H]1O,4.46% [at 32.5 µM] (inactive),–
CCOc1ccc(NC(=O)OC(C)C)cc1OCC,-2.61% (inactive),–
CC(C)CCCCCCOC(=O)C1CCCCC1C(=O)OCCCCCCC(C)C (stereo not given),-0.904% (inactive),–
Cc1cccc(Nc2ccncc2S(=O)(=O)NC(=O)NC(C)C)c1,26.5% [at 32.5 µM] (inactive),–
O=C(c1ccc2c(c1)C(=O)OC2=O)c1ccc2c(c1)C(=O)OC2=O,3.61% (inactive),–
Cc1cccc(C(=O)O)c1[N+](=O)[O-],-2.96% (inactive),–
C=CCOc1c(Br)cc(Br)cc1Br,3.44% (inactive),–
NC(=O)C1(N2CCCCC2)CCN(CCCC(=O)c2ccc(F)cc2)CC1,-9% (inactive),–
CCOC(=O)C(C)(C)C,-5.16% [at 95 µM] (inactive),–
CC1=CC[C@H](CC=O)C1(C)C,1.21% (inactive),–
O=C(O)c1ccccc1C(=O)OCc1ccccc1,-1.07% (inactive),–

Structure (SMILES),"viability change, negative = cytotoxic",outcome
N#CCCOCCOCCC#N,-7.54% (inactive),–
CCCCCC1Nc2cc(C(F)(F)F)c(S(N)(=O)=O)cc2S(=O)(=O)N1 (stereo not given),14.9% (inactive),–
Nc1ccc(S(=O)(=O)Nc2ccccn2)cc1,1.14% [at 32.5 µM] (inactive),–
C=CCOc1cc(Cl)ccc1C(=O)NCCN(CC)CC,-5.26% (inactive),–
O=C(CN1CCN(Cc2ccc3c(c2)OCO3)CC1)N1c2ccccc2Sc2ccccc21,-6.98% (inactive),–
CCN(Cc1cccc(S(=O)(=O)O)c1)c1ccccc1,5.8% (inactive),–
O=c1cc(O)c(Cl)c[nH]1,-2.43% (inactive),–
CCN(CCO)c1cccc(C)c1,1.41% (inactive),–
CCC(C)(C)C1CCC(=O)CC1,-4.77% (inactive),–
CCCCC/C=C/CC(=O)OC,-0.564% (inactive),–
CC(C)CCC(=O)CCC(C)C,-2.27% (inactive),–
O=C(O)/C=C/c1ccccc1,–,inactive
Cn1c(=O)c2c(ncn2CC2OCCO2)n(C)c1=O,2.5% (inactive),–
O=S(=O)(O)CCO,24.9% [at 95 µM] (inactive),–
O=c1[nH]c(=O)c2[nH]c(=O)[nH]c2[nH]1,–,inactive
CCCCCCCCCCCCOC(C)=O,-18.8% (inactive),–
COCCOCCOCCOC,3.05% (inactive),–
CCCCCC1CCCC(=O)O1 (stereo not given),28.3% (inactive),–
CC(C)COC(=O)COc1ccc(Cl)cc1Cl,-0.0273% (inactive),–
CC(=O)OC(C(=O)c1ccccc1)c1ccccc1 (stereo not given),0.607% [at 95 µM] (inactive),–
